Reference: PubChem BioAssay (NCATS)
“And” between values parts separate entries of the source, which are not always exact repeats. Equal values may be shown once. Records with an inconclusive call do not appear. Values without a mark were called inactive. The source made the active and inactive calls. Calls come from the whole dose curve; as a rule, active = well fitted curve in the direction sought with a large enough effect; inconclusive = small, poorly fitted or top-dose-only effect, or another doubt; inactive = no such curve, though single readings can be large or run the other way.

assay: qHTS Assay for Identifying Gametocytocidal Compounds (AID 743244);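 for max response: actives lower the fluorescent signal which means gametocytes are killed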; settings: P. falciparum 3D7 stage III-V gametocytes, alamarBlue, 72 h; max response: active compounds read low
How it was run: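 Viability read-out was resazurin reduction (alamarBlue, 24 h) measured at Ex 525/Em 598 nm. Beforehand, late-stage (III-V) 3D7 P. falciparum gametocytes at 20,000 cells/well were incubated with compound 72 h at 37C under 5% CO2.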
% is set by controls: 0 for no effect and ±100 for the full control effect; potency is the fitted concentration of half-maximal effect.

Compound	max response	Potency
CCOC(=O)n1ccn(C)c1=S	21.8%	
CNCC[C@@H](Oc1ccccc1C)c1ccccc1	-11.3%	
CC(C)(CO)[C@@H](O)C(=O)NCCCO	14.7%	
CCCSS/C(CCO)=C(\C)N(C=O)Cc1cnc(C)nc1N	2.02%	
C/C=C(/C(=C/C)c1ccc(O)cc1)c1ccc(O)cc1	-1.19%	
CNC(=O)CN(CCN(CCN(CC(=O)[O-])CC(=O)NC)CC(=O)[O-])CC(=O)[O-].O.[Gd+3]	14.6% and -8.14%	
CCCCCCCCCCCCCCCCCC(=O)OCC(O)CO (centres undefined)	-12.5%	
C#C[C@]1(O)CC[C@H]2[C@@H]3CCC4=CC(=O)CC[C@@H]4[C@H]3CC[C@@]21C	8.68%	
CN(C)CC/C=C1/c2ccccc2COc2ccc(CC(=O)O)cc21	3.04%	
Cc1c(C(N)=O)cc([N+](=O)[O-])cc1[N+](=O)[O-]	-0.173%	
COc1ccc(CCN2CCC(Nc3nc4ccccc4n3Cc3ccc(F)cc3)CC2)cc1		3.16 µM (active)
CCCCCCCCCCCCCCCC[N+](C)(C)CCN(Cc1ccc(OC)cc1)c1ncccn1		7.08 µM (active)
O=c1c(-c2ccccc2)c1-c1ccccc1		3.98 µM (active)
COC(=O)CCc1ccc(OCC(O)CNC(C)C)cc1 (centres undefined)	1.13%	
CN=C(NC#N)Nc1ccc(C2=NNC(=O)CC2C)cc1 (centres undefined)	-3.79%	
O=C(Nc1ccc(Oc2ccc(Cl)cc2)c(Cl)c1)c1cc(I)cc(I)c1O	-9.6%	
CCCCN1CCCC1C(=O)Nc1c(C)cc(C)cc1C (centres undefined)	-5.69%	
CC[N+](CC)(CCNC(=O)C(=O)NCC[N+](CC)(CC)Cc1ccccc1Cl)Cc1ccccc1Cl	15.6%	
O=C1c2ccccc2C(=O)C1c1ccccc1	1.91%	
OC[C@H]1O[C@@H](n2cnc3c(=S)nc[nH]c32)[C@H](O)[C@@H]1O	-4.52%	
COc1cccc(OC)c1C(=O)N[C@@H]1C(=O)N2[C@@H]1SC(C)(C)[C@@H]2C(=O)O	-0.927%	
O=C1OC2(c3ccc(O)cc3Oc3cc(O)ccc32)c2ccccc21	-13.2% and 24.2%	
C/C=C/c1ccc(OC)cc1	16%	
CC(C)COC(=O)c1ccc(N)cc1	10.2%	
